Screening data: PubChem, National Center for Advancing Translational Sciences (NCATS)
KCNH2 3.1 block – qHTS for Inhibitors of KCHN2 3.1: Mutant qHTS; AID 720553, 2013; 340,000 compounds, 0.95% hits; Potassium voltage-gated channel subfamily H member 2, brain isoform KCNH2 3.1 (human); activity change, % (tested at about 1.8 µM); U2OS KCNH2 3.1, thallium flux FluxOr; stronger effect = lower value;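 active = maximum activity change below -70%; inconclusive = maximum activity change from -70% to -50%; inactive = maximum activity change above -50%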;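 note: thallium influx rate constant from kinetic fluorescence after stimulation buffer; % is set by controls: 0 for no effect and ±100 for the full control effect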
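Steps: virus added to U2OS suspension (4 h, RT, dark); medium with 10% FBS added, cells plated, 37 C overnight; FluxOr/Red40 loading buffer 45 min RT; stimulation buffer, 2 min kinetic read; rate constant normalized.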
TRPV1 agonist – HTS Assay for Compounds that Act as Agonists of the Vanilloid Receptor 1. AID 540275, 2011. activation, % at 8.33 µM. 320,000 compounds, 0.19% hits. Transient receptor potential cation channel subfamily V member 1 (Homo sapiens), Q8NER1. TRPV1-expressing cells, Fluo-8 calcium influx, agonist mode; in the data active = activation above about 80%; inconclusive = between about 30% and that limit; note: 0% is about no effect
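Cells expressing TRPV1 were dye-loaded with Fluo-8 and read kinetically: 10 s baseline, 3 min after compound (agonist portion), then 2 min after EC20 capsaicin (allosteric enhancer portion). Calcium-bound dye fluorescence at 480/520 nm.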
TRPV1 potentiator – HTS Assay for Compounds that Act as Potentiators of the Vanilloid Receptor 1. Transient receptor potential cation channel subfamily V member 1 (Homo sapiens), Q8NER1. TRPV1-expressing cells, Fluo-8 calcium influx, capsaicin EC20 potentiation. potentiation, % at 8.33 µM. 320,000 compounds, 0.02% hits. AID 540277, 2011; in the data active = potentiation above about 80%; inconclusive = between about 30% and that limit; note: 0% is about no effect
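TRPV1-expressing cells were cultured overnight at 35.5C and loaded with Fluo-8 calcium dye for 40 to 90 min at room temperature. After a 10 s baseline, compound was added and calcium influx was read kinetically for 3 min (ex 480/em 520 nm).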
KCNH2 WT inh – qHTS for Inhibitors of KCHN2 3.1: Wildtype qHTS; activity change, % at 1.84 µM; Voltage-gated inwardly rectifying potassium channel KCNH2 (Homo sapiens), Q12809; AID 720551, 2013; U2OS, BacMam KCNH2, thallium flux FluxOr; stronger effect = lower value; 340,000 compounds, 0.37% hits;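 active = maximum activity change below -70%; inconclusive = maximum activity change between -70% and -50%; inactive = maximum activity change above -50%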; note: % is set by controls: 0 for no effect and ±100 for the full control effect
Target sequence (Q12809 whole entry, looked up): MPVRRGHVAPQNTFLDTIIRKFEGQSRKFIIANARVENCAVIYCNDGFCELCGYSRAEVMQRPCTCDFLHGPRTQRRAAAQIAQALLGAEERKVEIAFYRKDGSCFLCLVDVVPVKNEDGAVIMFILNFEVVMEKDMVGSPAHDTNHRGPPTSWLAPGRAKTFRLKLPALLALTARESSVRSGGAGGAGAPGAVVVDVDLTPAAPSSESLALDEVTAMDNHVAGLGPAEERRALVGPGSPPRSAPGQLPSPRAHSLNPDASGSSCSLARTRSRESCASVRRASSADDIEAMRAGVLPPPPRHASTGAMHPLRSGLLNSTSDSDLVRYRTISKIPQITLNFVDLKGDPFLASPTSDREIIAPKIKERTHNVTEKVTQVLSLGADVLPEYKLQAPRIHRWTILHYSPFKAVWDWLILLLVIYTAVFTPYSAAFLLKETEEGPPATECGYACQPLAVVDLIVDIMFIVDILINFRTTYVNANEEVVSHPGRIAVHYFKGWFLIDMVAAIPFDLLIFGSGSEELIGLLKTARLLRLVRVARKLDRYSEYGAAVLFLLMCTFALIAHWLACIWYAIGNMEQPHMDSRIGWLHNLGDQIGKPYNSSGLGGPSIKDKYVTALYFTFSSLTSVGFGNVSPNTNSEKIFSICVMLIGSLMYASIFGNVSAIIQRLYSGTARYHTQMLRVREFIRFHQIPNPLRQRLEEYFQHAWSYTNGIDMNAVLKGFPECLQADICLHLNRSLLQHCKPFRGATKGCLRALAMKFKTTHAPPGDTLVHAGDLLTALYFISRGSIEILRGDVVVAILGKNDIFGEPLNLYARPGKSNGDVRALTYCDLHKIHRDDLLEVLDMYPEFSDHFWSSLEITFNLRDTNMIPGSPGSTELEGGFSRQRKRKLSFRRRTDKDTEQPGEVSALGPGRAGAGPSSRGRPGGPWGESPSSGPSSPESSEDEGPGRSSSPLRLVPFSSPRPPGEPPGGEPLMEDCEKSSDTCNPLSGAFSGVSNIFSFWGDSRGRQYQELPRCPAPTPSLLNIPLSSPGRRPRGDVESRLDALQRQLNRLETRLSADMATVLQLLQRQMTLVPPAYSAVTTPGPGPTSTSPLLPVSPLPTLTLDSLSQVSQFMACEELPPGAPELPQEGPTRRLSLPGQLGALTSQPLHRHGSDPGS
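U2OS cells transduced with wild-type KCNH2 virus are loaded with FluxOr dye for 45 min, and thallium flux is measured in kinetic reads before and after stimulation buffer. Rate constants are normalized to DMSO controls.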
Active calls of the source: *; ? = inconclusive; nt = not tested or not shown. In the library only some 1.3% were active in any assay of this set; here they are far more common.

SMILES	KCNH2 3.1 block	TRPV1 agonist	TRPV1 potentiator	KCNH2 WT inh
COc1cccc(CC2(CO)CCCN(Cc3c(C)cc(C)cc3-n3cccn3)C2)c1 (stereo unspecified)	-101.6*	-0.5	-7.7	-124.0*
COc1ccc(-c2cc(C(=O)N3CCN(c4ncccn4)CC3)c3ccccc3n2)cc1OC	-142.4*	-0.2	-13.9	15.6
Cc1cc(NC(=O)CN(C)CC(=O)Nc2ccc(Cl)cc2)no1	-119.8*	nt	nt	11.1
Cc1ccc(C(=O)N/C(=C\c2ccco2)C(=O)NCCCn2ccnc2)cc1	?	1.9	1.7	-20.6
COc1ccc(Br)cc1CN1CCCCCC1	10.5	0.7	-2.7	1.1
NC(=O)CCCn1c(C(=O)c2cc(Cl)c(N)c(Cl)c2)c2ccc(C(F)(F)F)cc2[n+]1[O-]	-85.5*	-0.4	-9.1	4.4
Cc1ccc(C)c(S(=O)(=O)N2CCCOC2CNC(=O)C(=O)NC2CCCC2)c1 (stereo unspecified)	nt	2.0	2.6	6.6
Cc1[nH]c2ccc(C(=O)NCCCN3CCCC3)cc2c1C	5.2	-3.2	-6.0	7.2
CC(=O)Nc1ccc(S(=O)(=O)NC2(c3ccccc3)C(=O)N(C)C(=O)N(C)C2=O)cc1	3.0	nt	nt	8.0
Cc1ccc(NC(=S)NCCN(C2CCCCC2)C2CCCC2)cc1C	-33.5	5.8	-1.3	11.4
O=C1CC(NS(=O)(=O)c2cccnc2)CN1c1cccc(F)c1 (stereo unspecified)	5.6	8.0	-0.6	-1.7
COc1ccc(C(=O)O)cc1S(=O)(=O)NCc1ccccn1	18.0	-1.6	-1.4	0.6
Cc1[nH]c2ccc(C(=O)NCCN3CCOCC3)cc2c1C	-99.6*	-6.3	2.0	-0.6
CCOc1ccc(NC(=O)CN2CCN(CC(=O)Nc3ccc(F)cc3)CC2)cc1	-89.3*	2.9	?	-91.9*
O=C(NCc1cccs1)C1CC(=O)N(Cc2ccccc2)C1 (stereo unspecified)	-2.4	nt	nt	-4.1
CC(C)C[C@H]1CNC(=S)N1CC1CCN(CCCCc2ccccc2)CC1	-71.2*	nt	nt	11.8
Cc1ccc(C(=O)NC2CCCCC2)cc1S(=O)(=O)N1CCCC1	7.8	-1.4	7.0	7.5
COc1ccc(C(=O)C2CCN(C(=O)c3ccc(OC)cc3)CC2)cc1	-84.2*	2.8	13.3	-4.0
CC/C=C/C(=O)N1CC2(CC(c3cccc(NC(=O)COc4ccc(Cl)cc4)c3)=NO2)C[C@H]1C(N)=O (stereo partly specified)	-71.1*	-4.0	?	-42.3
CCCn1c(SC(C)C(=O)N2CCOCC2)nc2ccc(Br)cc2c1=O (stereo unspecified)	-49.0	83.3*	-6.8	-1.0
O=C(Nc1ccc(CSc2ccccc2)cc1)c1ccco1	-9.9	?	-3.3	-1.9
CCOC(=O)C1(Cc2cccc(OC)c2)CCN(Cc2ccc(OC)c(OC)c2)CC1	-70.1*	-0.3	3.2	18.4
O=S(=O)(c1ccccc1)N1CCN(c2nc(-c3cccs3)nc3ccccc23)CC1	nt	-6.3	4.6	nt
Cc1cccc(C)c1N(CC(=O)N1CCN(c2ccccc2F)CC1)S(C)(=O)=O	-1.7	0.2	-1.4	-0.2
COc1ccccc1CNC(=O)COC(=O)C1CCN(c2ccc(C(F)(F)F)cn2)CC1	9.1	25.2	1.2	3.5
SMILES	KCNH2 3.1 block	TRPV1 agonist	TRPV1 potentiator	KCNH2 WT inh
Cc1ccc(/C=N/n2c(-c3cccnc3)n[nH]c2=S)s1	3.9	-4.8	-4.9	5.4
CCc1cccc2c1NC(=O)C21N2CCCC2C(C(=O)c2ccc3ccccc3c2)C12C(=O)Nc1ccccc12 (stereo unspecified)	-112.5*	0.6	0.7	-2.0
CCOC(=O)N1CCC2CC1c1cc(-c3cccc(OC)c3)ccc12 (stereo unspecified)	-14.9	nt	nt	-115.5*
CCCCN(CC(O)COc1cccc(C)c1)CC(O)COc1cccc(C)c1 (stereo unspecified)	-20.1	8.4	3.8	14.8
O=C1C=C(c2ccc3ccccc3c2)C[C@@H](c2ccc(F)cc2)C1	-85.8*	?	-3.8	-7.3
C#Cc1ccc(CN2CCC(Oc3cc(C(=O)NC4CC4)ccc3OC)CC2)cc1	-103.4*	10.9	-0.8	-99.4*
CCC1CCCCN1CCCNC(=O)Cn1cnc2sc(C)c(S(=O)(=O)N3CC(C)CC(C)C3)c2c1=O (stereo unspecified)	15.9	-1.0	-4.6	-7.3
Clc1ccc(/C=C\c2nccc3c2[nH]c2ccccc23)cc1	-21.5	?	-2.8	0.7
COc1ccc(C)cc1S(=O)(=O)N1CCN(C(=O)c2ncoc2-c2cccc(F)c2)CC1	5.4	-0.7	-0.6	-4.0
O=C(CCN1CCN(Cc2ccccc2)CC1)Nc1ccc(OCc2ccccc2)cc1	-95.0*	-1.4	22.2	-38.9
COc1cc(NC(=O)COC(=O)CNC(=O)C2CCCCC2)cc(OC)c1	4.8	1.1	11.3	-0.2
O=C(c1ccc([N+](=O)[O-])cc1)N(Cc1cccs1)C1CCS(=O)(=O)C1 (stereo unspecified)	-101.5*	-7.5	8.7	30.6
CN(C)c1ccc(N2C(=NC(=O)CCC3CCCC3)SC3CS(=O)(=O)CC32)cc1 (stereo unspecified)	-1.0	1.5	-0.1	-281.2*
COc1ccc(C[C@H]2CN3C(=NC[C@@H]3C(C)C)N2CCNC(=O)c2ccc(C)c(Br)c2)cc1	-100.4*	1.1	-6.8	-114.5*
O=C(CC1SC(=Nc2ccc(OC(F)F)cc2)N(CCN2CCOCC2)C1=O)Nc1ccccc1 (stereo unspecified)	-41.4	21.3	-13.4	-20.5
O=C(C[n+]1cc(-c2ccc(Cl)cc2)n2c1CCCCC2)c1ccccc1	-129.7*	0.0	-9.7	11.7
COc1ccccc1C(=O)N/C(=C/c1ccc(Br)cc1)C(=O)NCCCn1ccnc1	-99.5*	9.8	?	-124.9*
CCOC(=O)Cc1csc(NC(=O)CCN2C(=O)c3ccccc3C2=O)n1	-213.0*	-2.8	-8.2	-6.3
O=S1(=O)N=C(Nc2ccc(N3CCOCC3)cc2)c2ccccc21	1.9	3.6	-1.1	7.6
CN(C)c1ccc(N=Cc2nc(-c3ccccc3)oc2OC(=O)c2cccc(Cl)c2)cc1	-14.9	80.1*	-10.9	-1.2
CCn1c(=O)c2[nH]c(Cl)nc2n(CC)c1=O	-2.7	nt	nt	-48.1
CCOC(=O)c1c(S(=O)(=O)N2CCCC(C(=O)Nc3ccc(C)cn3)C2)c(C)n(C)c1C (stereo unspecified)	-2.7	-5.3	12.2	-8.3
COc1cccc(C(=O)NC(C)C(c2cccs2)N2CCN(C)CC2)c1 (stereo unspecified)	-71.6*	2.9	1.1	-4.8
CN1CCN(c2ccc(NC(=S)NC(=O)c3cccc4ccccc34)cc2)CC1	-79.4*	2.1	-2.8	17.3
